Out of some 48,000 compounds screened, about 13,000 (27%) showed an effect of 50% or more. The list shows a part of the results.

Data on 55 compounds can be found in ChEMBL document CHEMBL3988442, “University of Dundee, Small-Polar-MMV Screening Library” (2021).

In the experiment the test system is Wolbachia pipientis. In words: Anti-Wolbachia Cell-Based Screen. In kind it is functional. Further details: scale not given: in the data most compounds retested in dose-response had high values. The following applies: 5 µM.
With `CCOC(=O)c1sc2ccsc2c1CNC(=O)CC`, the “Percent Effect” value was determined as 11.82%.
As to `COc1ccc(C(C)n2ccnc2-c2cc3n(n2)CCCNC3)cc1F` (stereo not given), the “Percent Effect” value was 6.118%.
`Cn1cnnc1CNC(=O)C1CCCN(Cc2ccccc2)C1` (stereo not given): the “Percent Effect” value is listed as -10.08%.
For the compound `Cc1nc(CN(C)C(=O)c2ccc(Cn3cnnn3)cc2)cs1`, the “Percent Effect” value is recorded as -19.39%.
As to `O=C(CCN1CCOCC1)NC(Cc1ccsc1)c1nccs1` (stereo not given), the “Percent Effect” value was determined as 146.7%.
As to `COc1ccc(Cl)cc1-c1cc(NC(=O)C2CNC(=O)N2)[nH]n1` (stereo not given), the “Percent Effect” value turned out to be 7.586%.
For `COc1ncccc1CN1C[C@@H]2C[C@@H](C(=O)NCC3CC3)N(C)[C@@H]2C1`, the “Percent Effect” value is 96.26%.
Regarding `O=c1c2cccc(C(F)(F)F)c2ncn1C1CCNC1` (stereo not given), the “Percent Effect” value is on record as -5.057%.
On to `Cc1nn(C)c2ncnc(N(C)CC3CCN(CC(C)C)C3)c12` (stereo not given), for which the “Percent Effect” value was determined as -20.38%.
For the compound `COCCN1CCN(C(=O)C[C@@H]2C[C@@H](C(C)C)[C@H](CO)C=C2C)CC1`, the “Percent Effect” value was found to be -1.318%.
In the case of `COc1ccc(CN(Cc2ccccn2)Cc2cncn2C)cc1.O=C(O)CC(O)(CC(=O)O)C(=O)O`, the “Percent Effect” value was found to be 130.6%.
Turning to `CCN(CC(=O)NC)C(=O)Cc1nc(-c2ccco2)oc1C`, the “Percent Effect” value is -1.768%.
In the case of `Nc1cc2c(nn1)CCN(C(=O)c1csc(-c3ccco3)n1)C2`, the “Percent Effect” value amounted to -0.9791%.
Turning to `Cc1cc(C2CCCN(C(=O)CN3CCN(C)CC3)C2)n[nH]1` (stereo not given), the “Percent Effect” value was determined as 0.3099%.
With `CCOC(=O)[C@]12CCCN(Cc3ccco3)C[C@H]1CN(CCN(C)C)C2.O=C(O)C(F)(F)F.O=C(O)C(F)(F)F.O=C(O)C(F)(F)F`, the “Percent Effect” value was 13.18%.
For the compound `CCC(=O)N1CSCC1C(=O)Nc1ccccc1-c1cccs1` (stereo not given), the “Percent Effect” value was -5.499%.
Turning to `COCC(=O)NCC[C@H]1CC(C)(C)Oc2ccccc21`, the “Percent Effect” value is given as 119%.
The value for `Cc1ccccc1-c1cncc(C2CCN(C3CCOCC3)CC2)n1` was 110.9%.
On to `CCCOC(=O)N1CCCC(c2nnc(CN3CCOCC3)n2C)C1` (stereo not given), for which the “Percent Effect” value is -3.793%.
For `CC(=O)N1C[C@H](NS(=O)(=O)N2CCOCC2)[C@@H](c2ccc(C)o2)C1`, the “Percent Effect” value came to -11.37%.
`COc1ccc(C[C@H]2CN(C3CCOCC3)CC[C@H]2OCC2CC2)cc1.O=C(O)C(F)(F)F`: the “Percent Effect” value amounted to -41.15%.
Regarding `O=C(c1ccoc1)N1CCCC1C1CCN(Cc2ccccc2)CC1` (stereo not given), the “Percent Effect” value is on record as -51.53%.
Turning to `CC(C)n1c2ccccc2c2c1cc(C(=O)NC1CC1)n2C(=O)N(C)C`, the “Percent Effect” value worked out at 111.7%.
`Cc1nc(CN2C[C@@H]3CN(C(=O)CC(F)(F)F)C[C@@H]3C2=O)cs1`: the “Percent Effect” value is -5.241%.
The result for `Cc1cc(C)n(CC2CN(c3ccc(C#N)cn3)CCO2)n1` (stereo not given) reads 119.8%.
The value for `CCc1nc(C)cc(N2CCN(C(=O)[C@@H]3C[C@@H]4C=C[C@H]3C4)CC2)n1` was 84.46%; that for `CCc1nc(CN2CCCN(C(=O)C(C)COC)CC2)cs1` (stereo not given) was 7.127%.
The result for `CC(C)N1CCC(CC(=O)NCC2OCCc3ccccc32)CC1` (stereo not given) reads -17.34%.
As for `Cn1ncc2c(NCC3CCS(=O)(=O)C3)nc(C3CCCC3)nc21` (stereo not given), the “Percent Effect” value is given as -5.604%.
Turning to `COc1ccccc1C1(CNc2cn[nH]c(=O)c2Cl)CC1`, the “Percent Effect” value stood at 2.708%.
As for `O=C(Nc1c(F)cccc1Oc1ccccc1)C1CCS(=O)(=O)C1` (stereo not given), the “Percent Effect” value was found to be 2.058%.
The value for `Cc1ncsc1C(=O)NCCCN1CCCCCC1=O` was 91.19%.
In the case of `COc1ccc(CN(C)C(=O)NCc2c(C)cc(C)[nH]c2=O)cc1`, the “Percent Effect” value came to -0.4347%.
The value for `O=C(CCC1CCCCC1)NS(=O)(=O)CC1CC1` was -8.916%; that for `CCN(c1cccc(F)c1)S(=O)(=O)c1cc(C(=O)O)cc2c1CCC2` was -8.987%.
For the compound `CC(C)(C)C(=O)N1C[C@@H]2COC[C@]2(c2nnc(C3CC3)o2)C1`, the “Percent Effect” value was found to be 1.473%.
With `Cc1ncccc1NC(=O)c1nc2c(n1C)CCN(C(=O)C1CC1)C2`, the “Percent Effect” value was found to be 102%.
Turning to `C=C(C)CN(CC)C(=O)CN1CCCC1C(=O)N(C)C` (stereo not given), the “Percent Effect” value was 1.656%.
Consider `CCc1cc(NCCCC2CCOC2)n2nccc2n1` (stereo not given), for which the “Percent Effect” value was -1.009%.
The value for `Cc1ccnc(NC(=O)c2ccc(C)o2)c1` was -0.4749%; that for `Nc1nccc(-c2cccc3ccnn23)n1` was -5.19%; that for `Cc1nccc(N(C)Cc2ncc(-c3ccccc3C(=O)O)s2)n1` was 127.4%.
The value for `CNC(=O)COC(=O)c1cccc(-n2ccc(C(F)(F)F)n2)c1` was -11.26%; that for `Cc1ncsc1-c1nnc(C2CCN(Cc3cccc(Cl)c3)CC2)o1` was 113.8%.
As to `Cc1ccccc1-c1cncc(C2CCN(C(C)C)CC2)n1`, the “Percent Effect” value was -0.08562%.
The result for `COc1ccc(Oc2ccc(CNC(=O)C3CCS(=O)(=O)C3)cn2)cc1` (stereo not given) reads -6.307%; that for `Cc1cc(=O)n(CC(=O)Nc2ccc(Cl)cc2)nc1C`, -24.72%.
For the compound `COc1ccc2[nH]cc(C(=O)N3C[C@@H](O)[C@H](N4CCCC4)C3)c2c1`, the “Percent Effect” value worked out at 103.4%.
As for `O=C(O)c1ccc(OC2CCOCC2)cc1`, the “Percent Effect” value came out at 3.994%.
The value for `CS(=O)(=O)N1CCC(C(=O)N2CCC(Cn3cccn3)CC2)CC1` was -10.97%.
The value for `CN1CCC(n2nc(Cc3cccc(Cl)c3)nc2Cn2ccnc2)CC1` was -3.422%; that for `CS(=O)(=O)CCCSCc1ccc(Br)c(F)c1` was -6.245%; that for `Cn1cc(CN2CCc3onc(C(=O)Nc4cccnc4)c3C2)cn1` was 104.3%.
For `Cn1cc(CN2CCC3(CC2)CC(c2ccncc2)C(=O)N3)cn1.O=C(O)C(F)(F)F.O=C(O)C(F)(F)F` (stereo not given), the “Percent Effect” value is 4.796%.
Take `CC1(C)CC(N(Cc2cccnc2)Cc2cccnc2)CC(C)(C)N1.O=C(O)CC(O)(CC(=O)O)C(=O)O`: the “Percent Effect” value stood at 81.01%.
